According to PubChem BioAssay (NCATS):
Records with an inconclusive call do not appear. Calls of active or inactive are those of the source. Unless noted, calls come from the whole dose curve.

Columns and labels:
[1] = Cell Viability - BJ (AID 421); conditions: BJ fibroblast viability, qHTS;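 note: potency is the fitted concentration of half-maximal effect; cells exposed to compound for 40 hours at 37 °C before readout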
How it was run: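 Normal human BJ foreskin fibroblasts, 1500/well in complete medium, treated 40 hr at 37 °C. Cellular ATP by CellTiter-Glo luminescence; normalized to DMSO and 100 uM tamoxifen, AC50 from Hill fit.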

[2] = Cell Viability - Jurkat (AID 426;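 active = dose-dependent loss of cell ATP signal giving a full or clear fitted curve, ranked by lower potency value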; note: potency is the fitted concentration of half-maximal effect); conditions: qHTS
How it was run: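 Jurkat (Clone E6-1) cells, 5000/well in complete medium, exposed to compounds for 40 hr at 37C; intracellular ATP measured by CellTiter-Glo luminescence after 20 min at room temperature. AC50 from Hill fits.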

[3] = Cell Viability - Hek293 (AID 427;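 active = compounds whose dose-response curve shows a full or clear partial loss of cell viability, called from curve shape rather than a numeric limit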;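 note: potency is the fitted concentration of half-maximal effect; cells exposed to compound for 40 hours at 37 °C before reading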); conditions: qHTS
How it was run: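 HEK293 cells in complete medium were exposed to compound for 40 hr at 37 °C, then cellular ATP was read by CellTiter-Glo luminescence. Data were normalized to DMSO (basal) and 100 uM tamoxifen (100% inhibition), and AC50 came from Hill fits.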

[4] = Cell Viability - HepG2 (AID 433); conditions: qHTS;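 note: potency is the fitted concentration of half-maximal effect; potency for ATP loss meaning cytotoxicity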
How it was run: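 In this qHTS format, a 40 h, 37 °C compound incubation of HepG2 cells in complete medium precedes a 20 min CellTiter-Glo step at room temperature. Tamoxifen and doxorubicin serve as positive controls; Hill-equation fits yield AC50.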

[5] = Cell Viability - MRC5 (AID 434); conditions: MRC5 lung fibroblast viability, qHTS;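 note: potency is the fitted concentration of half-maximal effect; potency reflects cytotoxicity seen as loss of intracellular ATP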
How it was run: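 MRC5 normal human lung fibroblasts (1500/well) were treated with compounds for 40 hr at 37 °C in complete medium, and viable cells were measured as intracellular ATP by CellTiter-Glo luminescence. AC50 came from Hill fits, normalized to DMSO and 100 uM tamoxifen.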

[6] = Cell Viability - SK-N-SH (AID 435); conditions: SK-N-SH neuroblastoma cell viability qHTS;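 note: potency is the fitted concentration of half-maximal effect; compound exposure lasted 40 h at 37 °C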
How it was run: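 Human neuroblastoma line, 40 h exposure at 37 °C, ATP quantified via luciferase luminescence; DMSO and 100 uM tamoxifen define 0 and 100% inhibition for AC50 fitting.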

[7] = biological target: Mitogen-activated protein kinase 10 (Mus musculus) (UniProt Q61831); experiment: JNK3 AlphaScreen Assay (AID 530; active = well fitted curve in either direction with a large enough effect, not every such curve was filed as active;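 note: kinase came from lysate of stimulated human HepG2 cells; signal reports phosphorylation of biotinylated GST-cJun 1-79 at Ser73 with 10 µM ATP; % is set by controls: 0 for no effect and ±100 for the full control effect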); conditions: JNK3 lysate, c-Jun phosphorylation; series mostly up to 57.1 µM
How it was run: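 Inhibitors reduce antibody binding to phosphorylated biotin-cJun, lowering AlphaScreen luminescence. Lysates from HepG2 cells pre-activated by IL-1beta plus TNF-alpha supplied JNK3; compounds were titrated.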

[8] = Cell Viability - N2a (AID 540; active = well fitted curve in the direction sought with a large enough effect; an effect the other way counts as inactive or inconclusive;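 note: plate controls were DMSO alone for no effect and tamoxifen control for full effect; nearly all actives have a fitted effect of over 45% in size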); conditions: N2a mouse neuroblastoma cell viability; activity change, negative = cytotoxicity: at 92.2 µM (top of the series)
How it was run: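 Mouse neuroblastoma N2a cells, 1500/well, exposed to compounds 40 h at 37 °C in complete medium. Viability measured as cellular ATP by CellTiter-Glo luminescence; AC50 from Hill fits of concentration-response.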

[9] = Cell Viability - NIH 3T3 (AID 541; active = well fitted curve in the direction sought with a large enough effect; an effect the other way counts as inactive or inconclusive;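 note: plate controls were DMSO alone for no effect and tamoxifen positive control for full effect; nearly all actives have a fitted effect of over 25% in size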); conditions: NIH 3T3 cell viability, qHTS; activity change, negative = cytotoxicity: at 92.2 µM (top of the series)
How it was run: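 Mouse NIH 3T3 fibroblasts, 1000 cells/well, rested 5 hr at 37 °C, then exposed to compound for 40 hr at 37 °C in complete medium. Viability read as intracellular ATP by CellTiter-Glo luminescence; AC50 from Hill-equation fits of concentration-response data.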

[10] = Cell Viability - HUV-EC-C (AID 542; active = well fitted curve in the direction sought with a large enough effect; an effect the other way counts as inactive or inconclusive; note: % is set by controls: 0 for no effect and ±100 for the full control effect; nearly all actives have a fitted effect of over 35% in size); conditions: HUV-EC-C endothelial cell viability, qHTS; series mostly up to 92.2 µM
How it was run: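 HUV-EC-C human vascular endothelial cells, 1000/well, exposed to compound for 40 hr at 37 °C in complete medium. Intracellular ATP was read by CellTiter-Glo luminescence. AC50 came from Hill-equation fits of concentration-response data.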

O=C(O)CNC(=O)c1ccc([N+](=O)[O-])cc1
inactive: Potency [1] > 92 µM | Potency [2] > 92 µM | Potency [3] > 92 µM | Potency [4] > 92 µM | Potency [5] > 92 µM | Potency [6] > 92 µM | outcome [7] | activity change, negative = cytotoxicity [8] -8.74% | Potency [9] | Potency [10]

Clc1ccc(Cl)c(Cl)c1Cl
inactive: Potency [1] > 92 µM | Potency [2] > 92 µM | Potency [3] > 92 µM | Potency [4] > 92 µM | Potency [5] > 92 µM | Potency [6] > 92 µM | outcome [7] | activity change, negative = cytotoxicity [8] -2.29% | Potency [9] | Potency [10]

NC=O
inactive: Potency [1] > 92 µM | Potency [2] > 92 µM | Potency [3] > 92 µM | Potency [4] > 92 µM | Potency [5] > 92 µM | Potency [6] > 92 µM | outcome [7] | activity change, negative = cytotoxicity [8] 1.82% | Potency [9] | Potency [10]

Nc1cccc(C(F)(F)F)c1
inactive: Potency [1] > 92 µM | Potency [2] > 92 µM | Potency [3] > 92 µM | Potency [4] > 92 µM | Potency [5] > 92 µM | Potency [6] > 92 µM | outcome [7] | activity change, negative = cytotoxicity [8] 0.982% | Potency [9] | Potency [10]

COc1ccccc1[N+](=O)[O-]
inactive: Potency [1] > 92 µM | Potency [2] > 92 µM | Potency [3] > 92 µM | Potency [4] > 92 µM | Potency [5] > 92 µM | Potency [6] > 92 µM | outcome [7] | activity change, negative = cytotoxicity [8] -25.3% | Potency [9] | Potency [10]

O=C(O)c1ccc(C(=O)O)cc1
inactive: Potency [1] > 92 µM | Potency [2] > 92 µM | Potency [3] > 92 µM | Potency [4] > 92 µM | Potency [5] > 92 µM | Potency [6] > 92 µM | outcome [7] | activity change, negative = cytotoxicity [8] 0.102% | Potency [9] | Potency [10]

CC(=O)OCc1ccco1
inactive: Potency [1] > 92 µM | Potency [2] > 92 µM | Potency [3] > 92 µM | Potency [4] > 92 µM | Potency [5] > 92 µM | Potency [6] > 92 µM | outcome [7] | activity change, negative = cytotoxicity [8] -7.42% | Potency [9] | Potency [10]

C1CCC2OC2C1 (stereo not given)
inactive: Potency [1] > 92 µM | Potency [2] > 92 µM | Potency [3] > 92 µM | Potency [4] > 92 µM | Potency [5] > 92 µM | Potency [6] > 92 µM | outcome [7] | activity change, negative = cytotoxicity [8] -14.9% | Potency [9] | Potency [10]

Cc1ccccc1C(N)=O
inactive: Potency [1] > 92 µM | Potency [2] > 92 µM | Potency [3] > 92 µM | Potency [4] > 92 µM | Potency [5] > 92 µM | Potency [6] > 92 µM | outcome [7] | activity change, negative = cytotoxicity [8] -9.85% | Potency [9] | Potency [10]

CCOC(C)(C)C
inactive: Potency [1] > 92 µM | Potency [2] > 92 µM | Potency [3] > 92 µM | Potency [4] > 92 µM | Potency [5] > 92 µM | Potency [6] > 92 µM | outcome [7] | activity change, negative = cytotoxicity [8] -6.59% | Potency [9] | Potency [10]

NC(=O)CCCCC(N)=O
inactive: Potency [1] > 92 µM | Potency [2] > 92 µM | Potency [3] > 92 µM | Potency [4] > 92 µM | Potency [5] > 92 µM | Potency [6] > 92 µM | outcome [7] | activity change, negative = cytotoxicity [8] -5.03% | Potency [9] | Potency [10]

O=C1OC(=O)c2c(Br)c(Br)c(Br)c(Br)c21
inactive: Potency [1] > 92 µM | Potency [2] > 92 µM | Potency [3] > 92 µM | Potency [4] > 92 µM | Potency [5] > 92 µM | Potency [6] > 92 µM | outcome [7] | activity change, negative = cytotoxicity [8] -3.13% | Potency [9] | Potency [10]

O=C1OC(=O)c2c(Cl)c(Cl)c(Cl)c(Cl)c21
inactive: Potency [1] > 92 µM | Potency [2] > 92 µM | Potency [3] > 92 µM | Potency [4] > 92 µM | Potency [5] > 92 µM | Potency [6] > 92 µM | outcome [7] | activity change, negative = cytotoxicity [8] 4.39% | Potency [9] | Potency [10]

Cc1cc(C2(c3cc(C)c(O)cc3C)OS(=O)(=O)c3ccccc32)c(C)cc1O
inactive: Potency [1] > 92 µM | Potency [2] > 92 µM | Potency [3] > 92 µM | Potency [4] > 92 µM | Potency [5] > 92 µM | Potency [6] > 92 µM | outcome [7] | activity change, negative = cytotoxicity [8] -2.09% | Potency [9] | Potency [10]

N#Cc1ccccc1
inactive: Potency [1] > 92 µM | Potency [2] > 92 µM | Potency [3] > 92 µM | Potency [4] > 92 µM | Potency [5] > 92 µM | Potency [6] > 92 µM | outcome [7] | activity change, negative = cytotoxicity [8] 6.76% | Potency [9] | Potency [10]

CC(C)=CCl
inactive: Potency [1] > 92 µM | Potency [2] > 92 µM | Potency [3] > 92 µM | Potency [4] > 92 µM | Potency [5] > 92 µM | Potency [6] > 92 µM | outcome [7] | activity change, negative = cytotoxicity [8] 1.02% | Potency [9] | Potency [10]
